For 14 compounds, outcome, potentiation and inhibition results are on record in PubChem BioAssay.

For some of these results: Results with a measured potency or affinity are listed apart. Activity calls are given as the source filed them.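 How the source made its calls, unless noted: active means earlier screen potentiator hit that boosts the TRPC4 ion channel at some dose, with a dose response; inactive means no potentiation, no dose response, or not a prior hit.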

The inhibition is the drop in the measured response relative to a control, in per cent.

Assay [1] relates to TRPC4 beta (transient receptor potential cation channel C4), mouse. Description: activators of mouse TRPC4 channel, confirmation, cell-based, Fluo4 calcium, HEK293 TRPC4beta/mu-opioid, duplicates, 10 µM (AID 2426;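 active means fluorescence ratio normalized to control raised more than 50% in primary screen plus both repeat runs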). To be noted: Fluo4 calcium fluorescence, at 10 µM; hits give high values.
The test system of assay [2] is transient receptor potential cation channel C4 beta (TRPC4), mouse. Put plainly: activators of mouse TRPC4 channel, confirmation, cell-based, second round, Fluo4, HEK293 TRPC4beta/mu-opioid, 1 µM (AID 2461;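 active means primary screen active and over 50% activation in each of two duplicate runs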). The note with it: Fluo4 calcium fluorescence, at 1 µM; hits give high values.
Assay [3] deals with TRPC4 (transient receptor potential cation channel C4 beta), mouse. Description: positive allosteric modulators of mouse TRPC4, confirmation, cell-based, second round, Fluo-4, HEK293 TRPC4beta/mu-opioid, 1 µM (AID 2554;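 active means primary screen hit whose fluorescence ratio, in both repeats, exceeds the weak agonist control mean by 3 SD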). To be noted: DAMGO EC20, Fluo-4 calcium flux, at 1 µM; hits give high values. On the technique in general: Calcium assays in cells follow changes in intracellular calcium, usually with a dye or a luminescent sensor.

For assay [4], the system named is TRPC4 beta (transient receptor potential cation channel C4), mouse. Description: positive allosteric modulators of mouse TRPC4, confirmation, cell-based, Fluo-4, HEK293 TRPC4beta/mu-opioid (AID 2555;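 active means primary screen hit whose calcium fluorescence ratio, in both repeats, exceeds the weak agonist control mean by 3 SD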). The note with it: DAMGO EC20, Fluo-4 calcium flux, at 10 µM; hits give high values.
For assay [5], the target named is Short transient receptor potential channel 4 (Mus musculus) (UniProt Q9QUQ5). Description: inhibitors of mouse TRPC4 channel, confirmation, cell-based, Fluo4, HEK293 TRPC4beta/mu-opioid (AID 2636;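 active means calcium signal cut by more than 3 SD below the full-agonist control yet still positive, in both repeats and the earlier primary screen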). The note with it: DAMGO, Fluo4 calcium flux, at 10 µM; hits give high values.
Chain of Short transient receptor potential channel 4 (Mus musculus) (Q9QUQ5 whole entry, looked up): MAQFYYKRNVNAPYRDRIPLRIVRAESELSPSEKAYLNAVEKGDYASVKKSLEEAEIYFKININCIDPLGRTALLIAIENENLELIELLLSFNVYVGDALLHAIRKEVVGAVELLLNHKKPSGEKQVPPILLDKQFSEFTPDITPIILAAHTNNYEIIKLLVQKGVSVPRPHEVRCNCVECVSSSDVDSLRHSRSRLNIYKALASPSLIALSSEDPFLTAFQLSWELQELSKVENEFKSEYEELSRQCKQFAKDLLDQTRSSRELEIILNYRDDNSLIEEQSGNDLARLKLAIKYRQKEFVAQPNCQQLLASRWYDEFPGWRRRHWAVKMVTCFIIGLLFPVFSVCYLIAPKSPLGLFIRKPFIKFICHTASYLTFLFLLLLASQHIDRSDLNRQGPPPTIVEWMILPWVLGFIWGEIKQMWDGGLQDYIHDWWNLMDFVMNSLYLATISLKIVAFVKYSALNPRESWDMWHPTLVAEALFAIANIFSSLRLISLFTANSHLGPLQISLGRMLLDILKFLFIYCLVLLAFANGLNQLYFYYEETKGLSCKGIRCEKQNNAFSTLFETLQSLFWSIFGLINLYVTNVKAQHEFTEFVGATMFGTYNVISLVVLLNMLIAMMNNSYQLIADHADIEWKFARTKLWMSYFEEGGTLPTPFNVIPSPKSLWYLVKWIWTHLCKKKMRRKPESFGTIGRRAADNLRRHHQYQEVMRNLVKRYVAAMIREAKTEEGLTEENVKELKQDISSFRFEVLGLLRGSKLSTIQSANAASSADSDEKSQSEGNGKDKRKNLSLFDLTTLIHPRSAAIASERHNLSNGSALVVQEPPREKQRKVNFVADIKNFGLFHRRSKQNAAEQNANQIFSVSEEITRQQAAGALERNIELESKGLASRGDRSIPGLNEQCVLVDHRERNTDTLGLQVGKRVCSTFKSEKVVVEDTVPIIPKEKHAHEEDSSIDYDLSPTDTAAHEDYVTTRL
Assay [6] has the same target. Description: inhibitors of mouse TRPC4 channel, confirmation, cell-based, second round, Fluo4, HEK293 TRPC4beta/mu-opioid, 1 µM (AID 2637;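 active means calcium signal ratio cut to more than 3 SD under the fully stimulated control mean yet still positive, in both repeats and the primary screen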). The note with it: Fluo4 calcium flux, DAMGO, at 1 µM; hits give high values.
The target is the same in assay [7]. Put plainly: mouse TRPC4 channel activators, dose response, cell-based, HEK293 TRPC4/mu-opioid, Fluo-4 calcium (AID 434937;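 active means primary screen activator hit with a dose response curve and TRPC4 channel activation at any tested dose; inactive means no activation, no dose response, or not a primary hit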).
For assay [8] the target is unchanged. Description: TRPC4 positive allosteric modulators, dose response, cell-based, HEK293 TRPC4/mu-opioid, Fluo-4 calcium, EC20 DAMGO (AID 434941).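 Further: calcium entry triggered by an EC20 dose of DAMGO at the co-expressed mu-opioid receptor.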
Assay [9] has the same target. Description: mouse TRPC4 channel inhibitors, dose response, cell-based, HEK293 TRPC4/mu-opioid, Fluo-4 calcium (AID 434942;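 active means primary screen inhibitor hit that blocks the TRPC4 channel at some tested dose, yielding a dose curve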).
Assay [10] has as its target Short transient receptor potential channel 6 (Mus musculus) (UniProt Q61143). Description: inhibition of mouse TRPC6 channel, confirmation, selectivity assay for TRPC4 inhibitor project, cell-based, HEK293, membrane potential dye, duplicate (AID 434948;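 active means active in primary screen and both duplicates, each dropping signal beyond three positive-control SD with fluorescence still positive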). To be noted: HEK293 TRPC6, membrane potential dye fluorescence, at 10 µM, stimulated with maximal-effect acetylcholine; hits give high values.

Assay [11] has the same target. Put plainly: activation of mouse TRPC6 channel, confirmation, selectivity assay for TRPC4 activator project, cell-based, HEK293, membrane potential dye, duplicate (AID 434950;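 active means membrane potential signal rise above negative control mean plus 3 SD in both duplicates, also active in the earlier TRPC4 screen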). The note with it: HEK293 TRPC6, membrane potential fluorescence, at 10 µM; hits give high values.
Assay [12] shares this target. Description: TRPC6 potentiation by TRPC4 potentiator hits, confirmation, selectivity assay for TRPC4 potentiator project, HEK293 cells, membrane potential dye, duplicate (AID 434952;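 active means compound raising the membrane signal above positive-control mean plus 3 SD in both repeats, and a primary screen hit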). The note with it: HEK293 TRPC6, membrane potential dye fluorescence, at 10 µM, maximal acetylcholine added after compound; hits give high values.
Assay [13] deals with Short transient receptor potential channel 4 (Mus musculus) (UniProt Q9QUQ5). Description: calcium flux activators in TRPC4/5HT1a cells, counter-screen for TRPC4 activator project, cell-based, second counter screen, HEK293 TRPC4/5HT1a, Fluo-4 (AID 434977;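 active means calcium signal rise above buffer-control mean plus 5 SD in both duplicates, and also a hit in the primary screen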). To be noted: Fluo-4 calcium flux, at 10 µM; hits give high values.
Assay [14] is described as follows: calcium flux inhibitors in TRPC4/5HT1a cells, confirmation, counter-screen for TRPC4 inhibitor project, cell-based, second counter screen, HEK293 TRPC4/5HT1a, Fluo-4 (AID 434978;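 active means primary screen active whose calcium signal fell more than 3 SD beyond the full-serotonin control mean in both duplicate plates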;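 further: serotonin given first at submaximal then at maximal dose after compound preincubation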). To be noted: Fluo-4 calcium flux, at 10 µM, serotonin added to trigger calcium flux; hits give high values.
Assay [15] relates to TRPC4 (mouse), co-expressed with 5HT1a in HEK293. Description: calcium flux potentiators in TRPC4/5HT1a cells, confirmation, counter-screen for TRPC4 potentiator project, cell-based, second counter screen, HEK293 TRPC4/5HT1a, Fluo-4 (AID 434979;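 active means signal rise over 3 SD above mean of control wells given weak agonist, in both repeats and first screen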). To be noted: Fluo-4 calcium flux, at 10 µM, serotonin added at its EC20 dose; hits give high values.
The nature of assay [16]: calcium flux activation in mu-opioid HEK293 cells, confirmation, counter-screen for TRPC4 activator project, cell-based, HEK293 mu-opioid receptor line (AID 449723;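 active means hit in primary screen, with calcium signal over 5 SD above buffer well mean in both duplicates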;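 further: counter screen cells carry the mu-opioid receptor alone and lack TRPC4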). The note with it: Fluo-4 calcium fluorescence, at 10 µM; hits give high values.
The nature of assay [17]: calcium flux enhancement in mu-opioid HEK293 cells, confirmation, counter-screen for TRPC4 allosteric potentiator project, cell-based, HEK293 mu-opioid receptor line (AID 449724;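 active means calcium signal rise more than 3 SD above the low-dose agonist control mean, in both duplicate plates and the primary screen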;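 further: HEK293 cells carrying mu-opioid receptor only with no TRPC4 channel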). The note with it: Fluo-4 calcium flux, at 10 µM, compound added before EC20 DAMGO stimulus; hits give high values.

Chain of Short transient receptor potential channel 6 (Mus musculus) (Q61143 whole entry, looked up): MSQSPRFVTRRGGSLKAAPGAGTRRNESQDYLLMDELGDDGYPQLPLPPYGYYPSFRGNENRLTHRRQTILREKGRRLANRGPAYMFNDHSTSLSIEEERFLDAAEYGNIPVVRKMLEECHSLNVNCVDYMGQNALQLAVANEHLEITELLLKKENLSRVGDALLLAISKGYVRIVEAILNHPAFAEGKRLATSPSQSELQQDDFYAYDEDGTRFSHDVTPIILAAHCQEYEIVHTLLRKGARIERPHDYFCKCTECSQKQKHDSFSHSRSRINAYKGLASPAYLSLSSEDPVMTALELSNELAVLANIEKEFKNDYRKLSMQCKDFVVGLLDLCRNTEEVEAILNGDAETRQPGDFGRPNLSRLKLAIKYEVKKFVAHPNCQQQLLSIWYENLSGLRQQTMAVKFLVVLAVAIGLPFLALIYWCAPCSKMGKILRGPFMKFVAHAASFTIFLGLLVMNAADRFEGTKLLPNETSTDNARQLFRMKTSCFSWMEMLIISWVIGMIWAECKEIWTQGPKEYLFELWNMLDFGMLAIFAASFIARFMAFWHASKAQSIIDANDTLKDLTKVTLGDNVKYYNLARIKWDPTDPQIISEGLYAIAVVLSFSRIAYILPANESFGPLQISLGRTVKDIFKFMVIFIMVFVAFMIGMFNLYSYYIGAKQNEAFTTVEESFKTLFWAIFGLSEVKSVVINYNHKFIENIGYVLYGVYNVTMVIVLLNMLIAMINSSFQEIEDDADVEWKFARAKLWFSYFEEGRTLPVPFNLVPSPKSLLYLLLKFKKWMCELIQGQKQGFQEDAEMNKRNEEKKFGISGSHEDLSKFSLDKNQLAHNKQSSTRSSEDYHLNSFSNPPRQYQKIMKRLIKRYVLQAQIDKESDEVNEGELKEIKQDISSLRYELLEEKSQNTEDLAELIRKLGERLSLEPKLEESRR

Consider `CC(=O)c1ccc(N2CCN(c3ccc(S(=O)(=O)NCCCN(C)C)cc3[N+](=O)[O-])CC2)cc1`, for which the outcome in assay [1], in assay [2], in assay [5], in assay [6], in [7] and in [8] was inactive. In addition, the outcome in [9], in [10], in assay [11], in assay [12], in assay [13] and in assay [14] was inactive. In addition, the result in assay [16] and in [17] was inactive. Also, the potentiation was 12% (active) in assay [3], 19% (active) in [4] and 14.6% (active) in assay [15].
In the case of `Cc1ccc(NS(=O)(=O)c2cc(C(=O)N3CCc4ccccc4C3)ccc2Cl)cc1`, the result in [1], in assay [2], in assay [3], in assay [4], in assay [5] and in assay [6] was inactive. Further, the outcome in [7], in [8], in assay [9], in assay [10], in [11] and in assay [12] was inactive. Moreover, the result in assay [13], in assay [14], in assay [16] and in assay [17] was inactive. In addition, the potentiation in [15] was 9.01% (active).
As to `COC(=O)CSc1nnc(CNS(=O)(=O)c2ccc(Br)cc2)n1C`, the result in assay [1], in assay [2], in assay [3], in assay [4], in [5] and in assay [6] was inactive. Moreover, the outcome in [7], in assay [8], in [9], in assay [10], in assay [11] and in assay [12] was inactive. Besides, the outcome in [13], in [14], in assay [15], in assay [16] and in assay [17] was inactive.
Regarding `CCn1c(C)nc2cc(C(=O)N/N=C/c3cccc(O)c3O)ccc21`, the result in assay [1], in assay [2], in [5], in assay [6], in [7] and in assay [8] was inactive. Also, the outcome in assay [9], in [10], in assay [11], in assay [12], in [13] and in assay [14] was inactive. The outcome in assay [16] and in [17] was inactive. In addition, the potentiation in [3] is 79% (active); in assay [4], 50% (active); in assay [15], 23% (active).
In the case of `COc1ccc(NS(=O)(=O)c2cccc(C(=O)N3CCN(Cc4cc(OC)ccc4OC)CC3)c2)cc1`, the result in assay [1], in [2], in assay [3], in [4], in [5] and in assay [6] was inactive. For the same compound, the outcome in [7], in assay [8], in [9], in assay [10], in assay [11] and in assay [12] was inactive. In addition, the result in [13], in assay [14], in [15], in assay [16] and in assay [17] was inactive.
As to `CCCCn1c(N)c(N(CCOC)C(=O)c2ccc(-c3ccc(C(C)=O)cc3)o2)c(=O)[nH]c1=O`, the result in assay [1], in [2], in assay [3], in assay [4], in assay [5] and in assay [6] was inactive. Besides, the outcome in [7], in assay [8], in assay [9], in assay [10], in assay [11] and in assay [12] was inactive. The outcome in assay [13], in [14], in assay [15], in [16] and in assay [17] was inactive.
For `CC(=O)Oc1ccc(NC(=O)CCC2CCCCC2)c(C(=O)O)c1`, the outcome in [1], in assay [2], in assay [3], in [4], in [6] and in [7] was inactive. The outcome in [8], in assay [9], in assay [10], in [11], in assay [12] and in [13] was inactive. Besides, the outcome in assay [14], in assay [15], in [16] and in assay [17] was inactive. In addition, the inhibition in assay [5] was 68% (active).
`CCCCNC(=O)/C(C#N)=C/c1ccc(F)cc1F`: the outcome in assay [1], in assay [2], in assay [3], in [5], in assay [6] and in [7] was inactive. For the same compound, the result in assay [8], in assay [9], in [10], in [11], in [12] and in [13] was inactive. Further, the outcome in [14], in assay [15], in assay [16] and in [17] was inactive. Also, the potentiation in [4] was 9% (active).
Regarding `COc1ccc(CNc2ccc(Cl)cc2)cc1Cn1ccnc1`, the result in assay [1], in assay [2], in [3], in assay [4], in assay [5] and in assay [6] was inactive. For the same compound, the outcome in assay [7], in assay [8], in assay [9], in assay [10], in assay [11] and in assay [12] was inactive. Besides, the result in assay [13], in assay [14], in [15], in assay [16] and in [17] was inactive.
For the compound `CC(NC(=O)c1ccccc1NC(=O)CN1CCc2ccccc2C1)c1ccccc1` (stereo not drawn), the outcome in assay [1], in assay [2], in assay [3], in [4], in assay [5] and in assay [6] was inactive. Besides, the outcome in assay [7], in assay [8], in assay [9], in assay [10], in [11] and in assay [12] was inactive. Besides, the result in assay [13], in assay [14], in assay [16] and in [17] was inactive. The potentiation in assay [15] is 20.3% (active).
Take `C=C(C)COc1ccc(-c2nc(N)ncc2-c2ccccc2OC)c(O)c1`: the result in assay [1], in assay [2], in [3], in assay [4], in [5] and in assay [6] was inactive. For the same compound, the outcome in assay [7], in [8], in assay [9], in assay [10], in assay [11] and in [12] was inactive. The outcome in [13], in [14], in assay [16] and in assay [17] was inactive. The potentiation in assay [15] was 8.86% (active).
Regarding `Cc1n[nH]c(C)c1Cc1c(F)cccc1Cl`, the outcome in assay [1], in assay [2], in assay [3], in [4], in assay [6] and in assay [7] was inactive. Besides, the result in assay [8], in assay [9], in [10], in assay [11], in assay [12] and in assay [13] was inactive. Also, the result in [14], in [15], in assay [16] and in [17] was inactive. Besides, the inhibition in assay [5] was 94% (active).
Regarding `N=c1oc2ccc(Cl)cc2cc1C(=O)NC1CCCCCC1`, the result in assay [1], in [2], in assay [3], in assay [4], in assay [5] and in assay [6] was inactive. Besides, the outcome in assay [7], in assay [8], in assay [9], in assay [10], in assay [11] and in assay [12] was inactive. The outcome in assay [13], in assay [14], in assay [15], in assay [16] and in assay [17] was inactive.
Regarding `Cc1ccc(-c2c(C(=O)N/N=C/c3ccc(OC(C)C)cc3)nnn2-c2nonc2N)cc1`, the result in assay [1], in [2], in assay [3], in assay [4], in assay [5] and in [6] was inactive. Besides, the outcome in [7], in [8], in assay [9], in [10], in assay [11] and in assay [12] was inactive. Also, the result in [13], in assay [14], in assay [16] and in [17] was inactive. In [15], the potentiation is 19.3% (active).
